Source: PubChem BioAssay (NCATS)
Values joined by “and” are separate entries in the source; they are usually repeats but may differ in a detail not shown here. Identical values can stand only once. Results filed as inconclusive are left out. Some compounds were tested as several samples or in several runs, with calls that do not always agree. Active and inactive are the calls of the source. Unless noted, calls follow the shape of the dose curve; as a rule, active = well fitted curve in the direction sought with a large enough effect; inconclusive = small, poorly fitted or top-dose-only effect, or another doubt; inactive = no such curve, though single readings can be large; an effect the other way counts as inactive or inconclusive.

How the values were obtained:
[1] = Primary qHTS for inhibitors of nuclear receptor binding SET domain protein 2 (NSD2) in an isogenic RCH-ACV NSD2 p.E1099K mutant (9B) (AID 1645876); also: nearly all actives have a fitted effect of over 70% in size; also: potency is read from the fitted curve at half-maximal effect
[2] = Primary qHTS for inhibitors of nuclear receptor binding SET domain protein 2 (NSD2) in an RCH-ACV wild type WT cells (2C) (AID 1645877); also: nearly all actives have a fitted effect of over 70% in size; also: potency is read from the fitted curve at half-maximal effect
[3] = biological target: Catechol O-methyltransferase (Homo sapiens) (UniProt P21964); assay: Confirmatory Screen for Target Class Profiling of Small Molecule Inhibitors of Methyltransferases (AID 1745852; calls by dose curve; also: potency is read from the fitted curve at half-maximal effect; as to activity change, negative = inhibition: % is scaled to controls: 0 for no effect and ±100 for the full control effect); details: MTase-Glo luminescence, SAH detection, recombinant enzyme; measured here: COMT max response; stronger effect = lower value
[4] = biological target: Guanidinoacetate N-methyltransferase (Homo sapiens) (UniProt Q14353); assay: as above; details: MTase-Glo luminescence, SAH detection, recombinant enzyme; activity change, negative = inhibition: at 57.3 µM (top of the series) unless noted
[5] = biological target: Nicotinamide N-methyltransferase (Homo sapiens) (UniProt P40261); assay: as above; details: MTase-Glo luminescence, SAH detection, recombinant enzyme; measured here: NNMT max response; stronger effect = lower value
[6] = biological target: Phenylethanolamine N-methyltransferase (Homo sapiens) (UniProt P11086); assay: as above; details: MTase-Glo luminescence, SAH detection, recombinant enzyme; measured here: PNMT max response; stronger effect = lower value
[7] = biological target: Phospholipid hydroperoxide glutathione peroxidase GPX4 (Homo sapiens) (UniProt P36969); assay: Primary qHTS Assay for Inhibitors of Recombinant Selenoprotein Glutathione Peroxidase 4 (GPX4) (AID 1845192); also: nearly all actives have a fitted effect of over 65% in size; also: potency is read from the fitted curve at half-maximal effect; as to activity change, negative = inhibition: % is scaled to controls: 0 for no effect and ±100 for the full control effect
In short: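 GR-coupled assay: recombinant GPX4 preincubated 30 min with compound at room temperature; final 200 nM GPX4, 1 mM GSH, 0.5 mM cumene hydroperoxide, 0.5 mM NADPH, 100 nM GR, 0.01% BSA, pH 7.5 Tris. NADPH fluorescence (340/450 nm) read at 0 and 15 min.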

[8] = biological target: Luciferin 4-monooxygenase (Photinus pyralis) (UniProt P08659); assay: Primary firefly luciferase (FLuc) qHTS assay for identification of artifact compounds. (AID 1845220); also: nearly all actives have a fitted effect of over 60% in size;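 as to activity change, negative = inhibition: plate controls were DMSO vehicle for no effect and no enzyme for full effect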
In short: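 Enzymatic FLuc inhibition assay: compounds pre-exposed to luciferin/ATP (10 uM each) for 15 min, then purified P. pyralis enzyme at 10 nM added. Read-out: luminescence at 5 min.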

[9] = Primary fluorescence-based thiol-reactive (MSTI) qHTS assay for identification of artifact compounds. (AID 1845221); also: nearly all actives have a fitted effect of over 65% in size; also: potency is read from the fitted curve at half-maximal effect
In short: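 Compounds were incubated 1 h at room temperature in the dark with the MSTI probe (4 uM) in PBS pH 7.4, 2% DMSO. Signals were normalized between Acetyl-MSTI and MSTI.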

[10] = tested on: Nanoluciferase (engineered Oplophorus gracilirostris luciferase); assay: Primary Nanoluciferase (NLuc) qHTS assay for identification of artifact compounds. (AID 1845222); also: potency is read from the fitted curve at half-maximal effect
In short: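 S16 cell supernatant NLuc, 1:55; cpds qHTS; 15 min RT dark; Nano-Glo substrate 1:100, 5 min; luminescence; Hill fit of % inhibition.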

[11] = biological target: Glutathione peroxidase 1 (Homo sapiens) (UniProt P07203); assay: Primary qHTS Assay for Inhibitors of Recombinant Selenoprotein Glutathione Peroxidase 1 (GPX1) (AID 1845191); also: nearly all actives have a fitted effect of over 65% in size
In short: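 GR-coupled assay: compounds preincubated 30 min at room temperature with GPX1, then reaction started with CHP; final 10 nM GPX1, 1 mM GSH, 0.5 mM CHP, 0.5 mM NADPH, 100 nM GR, 0.01% BSA, pH 7.5 Tris buffer. NADPH fluorescence (340/450 nm) read at 0 and 15 min.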

[12] = NCATS anti-infectives library activity on the primary C. elegans qHTS viability assay (AID 1745855; calls by dose curve)
In short: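 Viability read-out is GFP fluorescence of PE254-GFP-FLuc C. elegans, measured by laser cytometry (488 nm) at day 0, 3 and 7. Ten L1 worms per well were incubated 7 days at 21 °C with compounds and bacterial capsules in S medium.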

[13] = NCATS anti-infectives library activity on HEK293 viability as a counter-qHTS vs the C. elegans viability qHTS (AID 1745854);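 also: HEK293 cells exposed to compounds for 24 hr before the viability read; % is scaled to controls: 0 for no effect and ±100 for the full control effect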
In short: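 HEK293 cells (1,500/well) exposed 24 hr at 37C to 1:5 titrations, up to 41.7 uM final; counter-screen to a C. elegans viability qHTS. Viability by CellTiter-Glo luminescence after 10 min at room temperature; digitonin as control.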

[14] = biological target: Rap guanine nucleotide exchange factor 3 (Homo sapiens) (UniProt O95398); assay: Confirmatory qHTS for antagonist of cAMP-regulated guanine nucleotide exchange factor 3 (EPAC1) (AID 1645880); details: EPAC1 Rap1B-BODIPY-GDP exchange, fluorescence; also: potency is read from the fitted curve at half-maximal effect; nearly all actives have a fitted effect of over 55% in size
In short: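 Nucleotide exchange uses 100 nM EPAC1, 250 nM RAP1B-BODIPY-GDP and 50 uM GDP, with compounds in a concentration-titration series. After 5 min at room temperature, fluorescence (480 nm ex/540 nm em) is read every 5 min for 30 min. Data are normalized to control ATA and DMSO.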

[15] = biological target: Rap guanine nucleotide exchange factor 3 (Homo sapiens) (UniProt O95398); assay: Confirmatory qHTS for agonist of cAMP-regulated guanine nucleotide exchange factor 3 (EPAC1) (AID 1645881);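 also: EPAC1 catalysed release of BODIPY-GDP from Rap1B seen as fluorescence loss; 100% = effect of cAMP agonist control; nearly all actives have a fitted effect of over 75% in size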
[16] = biological target: Rap guanine nucleotide exchange factor 4 (Homo sapiens) (UniProt Q8WZA2); assay: Confirmatory qHTS for agonist of cAMP-regulated guanine nucleotide exchange factor 4 (EPAC2) (AID 1645884);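 also: nucleotide exchange releases bodipy-GDP from Rap1 and this lowers its fluorescence; % is scaled to controls: 0 for no effect and ±100 for the full control effect; nearly all actives have a fitted effect of over 65% in size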
[17] = biological target: Rap guanine nucleotide exchange factor 4 (Homo sapiens) (UniProt Q8WZA2); assay: Confirmatory qHTS for antagonist of cAMP-regulated guanine nucleotide exchange factor 4 (EPAC2) (AID 1645885); details: EPAC2 Rap1B-BODIPY-GDP exchange fluorescence, biochemical; also: potency is read from the fitted curve at half-maximal effect; nearly all actives have a fitted effect of over 25% in size

Sequence of Catechol O-methyltransferase (Homo sapiens) (P21964 whole entry, looked up): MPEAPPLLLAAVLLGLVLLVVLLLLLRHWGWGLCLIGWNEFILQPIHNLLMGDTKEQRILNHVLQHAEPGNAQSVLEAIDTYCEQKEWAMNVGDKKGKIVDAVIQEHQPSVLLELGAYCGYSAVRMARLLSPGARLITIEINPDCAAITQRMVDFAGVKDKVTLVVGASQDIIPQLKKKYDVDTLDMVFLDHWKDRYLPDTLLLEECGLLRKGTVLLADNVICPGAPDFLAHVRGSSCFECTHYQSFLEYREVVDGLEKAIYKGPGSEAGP
Sequence of Phospholipid hydroperoxide glutathione peroxidase GPX4 (Homo sapiens) (P36969 whole entry, looked up): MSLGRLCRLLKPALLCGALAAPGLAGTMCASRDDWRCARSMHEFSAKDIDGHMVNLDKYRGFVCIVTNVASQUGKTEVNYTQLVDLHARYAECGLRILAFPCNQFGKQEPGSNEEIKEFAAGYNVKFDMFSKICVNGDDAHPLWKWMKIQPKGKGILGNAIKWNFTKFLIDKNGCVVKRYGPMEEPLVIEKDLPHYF
Sequence of Phenylethanolamine N-methyltransferase (Homo sapiens) (P11086 whole entry, looked up): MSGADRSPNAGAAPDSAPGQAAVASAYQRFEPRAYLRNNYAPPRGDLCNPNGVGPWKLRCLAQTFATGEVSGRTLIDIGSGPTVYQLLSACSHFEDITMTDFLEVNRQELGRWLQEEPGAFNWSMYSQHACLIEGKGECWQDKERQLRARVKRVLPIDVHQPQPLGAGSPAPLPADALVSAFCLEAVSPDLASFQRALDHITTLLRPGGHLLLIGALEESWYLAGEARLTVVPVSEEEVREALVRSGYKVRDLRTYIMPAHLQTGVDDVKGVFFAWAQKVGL
Sequence of Nicotinamide N-methyltransferase (Homo sapiens) (P40261 whole entry, looked up): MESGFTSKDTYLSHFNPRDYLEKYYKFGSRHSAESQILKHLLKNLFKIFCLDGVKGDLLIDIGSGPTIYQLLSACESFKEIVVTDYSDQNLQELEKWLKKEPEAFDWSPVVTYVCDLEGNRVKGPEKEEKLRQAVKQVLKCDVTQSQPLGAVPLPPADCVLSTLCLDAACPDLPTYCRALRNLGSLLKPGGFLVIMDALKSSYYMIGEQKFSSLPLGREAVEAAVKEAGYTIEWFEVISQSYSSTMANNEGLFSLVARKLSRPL
Sequence of Glutathione peroxidase 1 (Homo sapiens) (P07203 whole entry, looked up): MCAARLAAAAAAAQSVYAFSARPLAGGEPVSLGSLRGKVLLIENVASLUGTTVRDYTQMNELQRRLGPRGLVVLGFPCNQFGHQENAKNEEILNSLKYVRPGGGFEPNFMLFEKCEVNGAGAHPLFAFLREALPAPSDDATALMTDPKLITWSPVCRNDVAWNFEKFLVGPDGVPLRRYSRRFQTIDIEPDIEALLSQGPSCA
Sequence of Rap guanine nucleotide exchange factor 3 (Homo sapiens) (O95398 whole entry, looked up): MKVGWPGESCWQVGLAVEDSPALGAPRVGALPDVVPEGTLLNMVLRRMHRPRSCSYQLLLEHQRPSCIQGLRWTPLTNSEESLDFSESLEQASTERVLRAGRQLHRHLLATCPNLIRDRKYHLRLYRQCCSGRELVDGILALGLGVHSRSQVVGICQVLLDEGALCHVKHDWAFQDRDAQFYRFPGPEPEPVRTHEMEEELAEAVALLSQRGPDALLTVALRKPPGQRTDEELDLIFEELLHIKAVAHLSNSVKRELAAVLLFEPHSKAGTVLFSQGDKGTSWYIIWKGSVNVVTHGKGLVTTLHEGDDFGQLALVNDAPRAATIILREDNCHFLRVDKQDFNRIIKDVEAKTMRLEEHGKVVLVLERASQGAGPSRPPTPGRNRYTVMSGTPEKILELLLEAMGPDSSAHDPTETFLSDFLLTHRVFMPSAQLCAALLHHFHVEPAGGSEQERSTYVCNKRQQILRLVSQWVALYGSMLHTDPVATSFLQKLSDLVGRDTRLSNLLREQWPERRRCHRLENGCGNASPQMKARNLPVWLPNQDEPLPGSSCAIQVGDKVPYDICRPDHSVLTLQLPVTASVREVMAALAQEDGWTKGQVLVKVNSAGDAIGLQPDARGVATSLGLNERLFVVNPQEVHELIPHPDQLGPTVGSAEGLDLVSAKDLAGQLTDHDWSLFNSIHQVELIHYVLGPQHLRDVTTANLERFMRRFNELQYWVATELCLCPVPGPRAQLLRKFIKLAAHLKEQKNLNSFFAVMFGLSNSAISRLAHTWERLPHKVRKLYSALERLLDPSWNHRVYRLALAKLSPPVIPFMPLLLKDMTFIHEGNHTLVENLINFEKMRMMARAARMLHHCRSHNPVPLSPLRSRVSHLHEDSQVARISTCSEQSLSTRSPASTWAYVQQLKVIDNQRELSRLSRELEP
Sequence of Rap guanine nucleotide exchange factor 4 (Homo sapiens) (Q8WZA2 whole entry, looked up): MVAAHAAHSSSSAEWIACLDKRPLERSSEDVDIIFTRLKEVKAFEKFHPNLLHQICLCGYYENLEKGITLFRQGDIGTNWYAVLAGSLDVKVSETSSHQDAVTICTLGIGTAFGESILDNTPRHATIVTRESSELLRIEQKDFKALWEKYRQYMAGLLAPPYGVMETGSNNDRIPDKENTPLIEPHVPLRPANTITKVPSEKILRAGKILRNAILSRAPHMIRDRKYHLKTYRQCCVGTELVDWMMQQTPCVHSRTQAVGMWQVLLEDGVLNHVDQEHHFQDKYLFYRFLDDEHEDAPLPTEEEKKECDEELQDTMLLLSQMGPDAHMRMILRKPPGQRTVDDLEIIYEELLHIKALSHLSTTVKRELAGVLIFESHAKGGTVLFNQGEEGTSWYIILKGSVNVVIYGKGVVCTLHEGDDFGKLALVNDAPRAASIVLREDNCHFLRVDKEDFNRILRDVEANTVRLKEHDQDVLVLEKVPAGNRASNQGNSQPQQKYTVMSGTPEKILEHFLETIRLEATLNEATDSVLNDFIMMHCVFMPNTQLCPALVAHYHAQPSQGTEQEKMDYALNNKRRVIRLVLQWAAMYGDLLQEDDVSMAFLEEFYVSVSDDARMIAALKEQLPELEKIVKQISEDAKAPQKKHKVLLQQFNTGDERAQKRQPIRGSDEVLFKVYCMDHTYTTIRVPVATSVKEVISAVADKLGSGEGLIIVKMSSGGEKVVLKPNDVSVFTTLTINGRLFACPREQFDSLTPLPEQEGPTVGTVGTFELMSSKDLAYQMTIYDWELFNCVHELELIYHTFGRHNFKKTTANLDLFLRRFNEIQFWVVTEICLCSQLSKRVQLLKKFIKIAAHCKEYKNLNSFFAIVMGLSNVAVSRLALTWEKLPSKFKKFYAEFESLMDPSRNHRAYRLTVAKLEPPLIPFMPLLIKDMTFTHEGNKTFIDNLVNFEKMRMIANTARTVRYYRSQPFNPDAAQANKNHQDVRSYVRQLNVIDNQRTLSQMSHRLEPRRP

SMILES	Potency [1]	Potency [2]	activity [3]	Potency [4]	activity [5]	activity [6]	Potency [7]	Potency [8]	Potency [9]	Potency [10]	Potency [11]	activity change, negative = inhibition [4]	Potency [12]	Potency [13]	Potency [14]	outcome [15]	outcome [16]	Potency [17]
CN1CCC(CNc2ccc3ncc(-c4cccc(OC(F)(F)F)c4)n3n2)CC1	2.58 µM (active) and 4.68 µM (active)	2.05 µM (active) and 3.32 µM (active)	-52.2%	30.4 µM (active)	-51.9%	-68.8%	22.7 µM (active) and 14.3 µM (active)	inactive	inactive	inactive								
O=C(O)C1(Cc2cccc(Nc3nccs3)n2)CCC(Oc2cccc(Cl)c2F)CC1 (stereo not drawn)	1.45 µM (active)	2.58 µM (active) and 3.72 µM (active)	-35%	42.9 µM (active)	-34.5%	-68.7%	inactive	inactive	inactive	inactive	inactive							
COCCOc1ccc2c(c1)ncn2-c1ccc2cccc(N3CCC(N)CC3)c2n1	2.3 µM (active) and 2.09 µM (active)	2.3 µM (active) and 2.35 µM (active)	-17.6%	48.2 µM (active)	-9.06%	-17.7%	inactive	inactive	inactive	inactive	inactive							
Cc1cc(Nc2nc(N[C@@H](C)c3ccc(F)cc3)c(C#N)cc2F)n[nH]1	578 nM (active) and 934 nM (active)	578 nM (active) and 742 nM (active)	-4.92%		-35.7%	-6.34%	inactive	inactive	inactive	inactive	inactive	0%	inactive					
CNC(=O)CN1CCC(Oc2cc3c(Nc4cccc(Cl)c4F)ncnc3cc2OC)CC1	16.3 µM (active) and 18.6 µM (active)	18.6 µM (active)	-36%	42.9 µM (active)	-23.1%	-49.9%	inactive	inactive	inactive	inactive	inactive							
C=CC(=O)Nc1cccc(Oc2nc(Nc3ccc(N4CCN(C)CC4)cc3)ncc2Cl)c1	728 nM (active) and 2.09 µM (active)	649 nM (active) and 1.32 µM (active)	-18%	27.1 µM (active)	-51.9%	-14.3%	inactive	inactive	1.89 µM (active)	inactive	inactive							
Cn1c(CNc2ccc(C(=N)N)cc2)nc2cc(C(=O)N(CCC(=O)O)c3ccccn3)ccc21	inactive	inactive	-2.15%		-1.22%	-0.426%	inactive	inactive	inactive	inactive	inactive	1.99%						
CC(C)(C)OC(=O)Nc1ccc(-c2cc(C(=O)NCCCCCCC(=O)NO)no2)cc1	1.48 µM (active)	1.32 µM (active)					inactive				inactive			inactive				
Nc1nc(NCCNc2ncc(-n3ccnc3)c(-c3ccc(Cl)cc3Cl)n2)ccc1[N+](=O)[O-]	5.15 µM (active) and inactive	4.59 µM (active) and inactive	-0.828%		-47.1%	-4.53%	inactive	inactive	inactive	0.536 µM (active)	inactive	0%						
NC1(Cc2ccc(Cl)cc2)CCN(c2ncnc3[nH]ccc23)CC1	9.34 µM (active)	8.33 µM (active)	-4.59%		-26.7%	-31.7%	inactive	inactive	inactive	inactive	inactive	0.429%						
O=C(O)c1ccc2c(c1)nc(Nc1cccc(Cl)c1)c1ccncc12	4.59 µM (active) and 2.95 µM (active)	3.65 µM (active)	-68.6%	27.1 µM (active)	-53.1%	-66.6%	inactive	inactive			inactive							
C=CCn1c(=O)c2cnc(Nc3ccc(N4CCN(C)CC4)cc3)nc2n1-c1cccc(C(C)(C)O)n1	290 nM (active) and 372 nM (active)	230 nM (active) and 468 nM (active)	-20.7%		-8.48%	-20.6%	inactive	inactive		inactive	inactive	-6.72%						
CC(C)c1cc(-c2n[nH]c(=O)n2-c2ccc3c(ccn3C)c2)c(O)cc1O	25.8 nM (active) and 29.5 nM (active)	25.8 nM (active) and 29.5 nM (active)	-27.7%	30.4 µM (active)	-33.4%	-21.8%	inactive	inactive	inactive	inactive	inactive							
Nc1nccc(Oc2ccc(NC(=O)c3c[nH]cc(-c4ccc(F)cc4)c3=O)cc2F)c1Cl	11.8 µM (active)	10.5 µM (active)	-3.16%		-55.9%	-3%	inactive		inactive	inactive	inactive	-6.18%						
COc1cc(C(=O)NS(=O)(=O)c2ccccc2C)ccc1Cc1cn(C)c2ccc(NC(=O)OC3CCCC3)cc12	inactive	inactive					9.04 µM (active)				inactive				25 µM (active)	inactive	inactive	49.4 µM (active)
Cc1ccc(C(N)=O)cc1Nc1nccc(-c2cn(C(C)C)c3cnccc23)n1	3.32 µM (active)	1.66 µM (active)	-56.6%	27.1 µM (active)	-53.8%	-56%	inactive	inactive	inactive	inactive	inactive							
CC[C@@H]1C(=O)N(C)c2cnc(Nc3ccc(C(=O)NC4CCN(C)CC4)cc3OC)nc2N1C1CCCC1	0.0372 µM (active)	0.0372 µM (active)	-18.1%	21.7 µM (active)	-45.4%	-31.6%	inactive				inactive							
C[C@@H](Oc1cc(-c2cnn(C3CCNCC3)c2)cnc1N)c1c(Cl)ccc(F)c1Cl	1.45 µM (active) and 1.83 µM (active) and 1.48 µM (active)	1.15 µM (active) and 1.29 µM (active) and 1.05 µM (active)	-38.2% and -62.1%	27.1 µM (active)	-57.8% and -68.4%	-33.1% and -60.2%	inactive	inactive	inactive	inactive	inactive							
Cc1c(CN2CCN(S(C)(=O)=O)CC2)sc2c(N3CCOCC3)nc(-c3cnc(N)nc3)nc12	29 nM (active) and 74.2 nM (active)	32.5 nM (active) and 118 nM (active)	-10.4%		-17.8%	-14.7%	inactive	inactive	inactive	inactive	inactive	-5.48%						
Nc1ccccc1NC(=O)c1ccc(CNc2nccc(-c3cccnc3)n2)cc1	258 nM (active) and 590 nM (active)	205 nM (active) and 590 nM (active)	-14%		-33.2%	-7.44%	inactive	inactive	inactive	inactive	inactive	-1.06%		inactive				
Cc1cc(Nc2cc(N3CCN(C)CC3)nc(Sc3ccc(NC(=O)C4CC4)cc3)n2)n[nH]1	0.296 µM (active)	0.0468 µM (active)	-3.34%		-2.46%	-1.21%	inactive	inactive	inactive	inactive	inactive	-2.28%						
Cc1nc(Nc2n[nH]c3c2CN(C(=O)N[C@H](CN(C)C)c2ccccc2)C3(C)C)c2sccc2n1	10.3 nM (active) and 11.8 nM (active)	16.3 nM (active) and 11.8 nM (active)	-6.29%	0.0061 µM (active)	-22.7%	-1.08%	inactive	inactive	inactive	inactive	inactive							
Nc1ccn([C@@H]2CS[C@H](CO)O2)c(=O)n1	inactive	inactive					inactive				inactive			inactive				
O=C(c1ccc(Nc2nccc(-c3cc4ccccc4s3)n2)cc1)N1CCC(N2CCCC2)CC1	1.45 µM (active) and 1.66 µM (active)	1.63 µM (active) and 1.66 µM (active)	-18.2%		-19.2%	-17.2%	inactive	inactive	inactive	inactive	inactive	-6.01%						
Nc1ncnc2c1c(-c1cnc3[nH]ccc3c1)nn2C1CCCC1	365 nM (active) and 417 nM (active)	365 nM (active) and 417 nM (active)	-9.35%		-56.1%	-52.4%	inactive		inactive	inactive	inactive	0.397%						
Nc1ccc(C(=O)c2cc3c(ccc4ccccc43)[nH]2)cc1	2.41 µM (active)	1.71 µM (active)																
Nc1cccc(-c2cc3c(Oc4cccc(O)c4)ncnc3[nH]2)c1	1.15 µM (active) and 1.05 µM (active)	1.15 µM (active) and 833 nM (active)	-47.2%	30.4 µM (active)	-47.2%	-55.3%	inactive and 14.3 µM (active)	inactive	9.47 µM (active)	inactive	inactive							
OCCCNc1cc(-c2ccnc(Nc3cccc(Cl)c3)n2)ccn1	29 nM (active) and 52.5 nM (active)	51.7 nM (active) and 33.2 nM (active)	-80.2%	10.8 µM (active)	-65.5%	-82.3%	inactive	inactive	inactive	inactive	inactive							
CC1(C)CC(=O)c2c(C(F)(F)F)nn(-c3ccc(C(N)=O)c(NC4CCC(OC(=O)CN)CC4)c3)c2C1 (stereo not drawn)	103 nM (active) and 74.2 nM (active)	81.7 nM (active) and 118 nM (active)	-2.7%		-47.8%	-0.772%	inactive	inactive	inactive	inactive	inactive	0%						
